# From PubChem BioAssay AID2315 (National Center for Advancing Translational Sciences (NCATS), 2010)
# The whole screen tested about 290,000 compounds, of which about 27,000 (9.3%) were called active. No stated cut-off is given here; in the data, active means inhibition mostly above about 28% (no sharp cut-off); inactive means mostly below about 43%. Many of the other results were omitted from the sample, so actives are more common in it than they were.
# Assay: A qHTS for Small Molecule Inhibitors of Shiga Toxin; further: 0% is about no effect
# Settings: Vero cells, Shiga toxin protein synthesis inhibition reporter; at 38.7 µM, hits give high values
row,Compound,inhibition
1,O=C(CSc1nc2ccccc2[nH]1)N/N=C/C=C\c1ccccc1[N+](=O)[O-],30.8% (inactive)
2,O=C(O)C1CCCN1S(=O)(=O)c1ccc(Br)cc1 (stereo unspecified),-1.18% (inactive)
3,O=C(Cc1cc(=O)[nH][nH]1)N/N=C/c1ccccc1[N+](=O)[O-],13.6% (inactive)
4,CCOC(=O)c1csc(NC(=O)Nc2cccc(OC)c2)n1,-3.25% (inactive)
5,COc1cc(C2C3=C(CCCC3=O)OC3=C2C(=O)CCC3)ccc1OCC(=O)Nc1ccccc1,37.9% (inactive)
6,COc1ccc2c(C(=O)c3ccc(C)cc3)n(CCC(N)=O)[n+]([O-])c2c1,7.71% (inactive)
7,COCc1c(C(=O)N/N=C\c2cccnc2)nnn1-c1nonc1N,-0.307% (inactive)
8,NC(=O)c1sc2nc3c(c(-c4ccccc4)c2c1N)CCC3,-11.8% (inactive)
9,CCOc1ccc(N(CC(=O)NCCOc2ccccc2OC)S(=O)(=O)c2ccccc2)cc1,21.1% (inactive)
10,Cc1ccc(C(=O)NCCc2nnc(SCC(=O)Nc3cccc(C(=O)O)c3)n2C)cc1,-4.17% (inactive)
11,CC(=O)NCCC(=O)Nc1cc(S(=O)(=O)N2CCCCC2)ccc1Oc1cccc(C)c1,-10.6% (inactive)
12,O=C(Nc1cccc2ccccc12)N1CCC2(CC1)OCCO2,54.5% (active)
13,O=C(c1c(F)cccc1F)N1CCN(S(=O)(=O)c2ccc3c(c2)OCCO3)CC1,2.06% (inactive)
14,COc1ccc(/C=C(\NC(=O)c2ccccc2)C(=O)NCCN2CCOCC2)cc1OC,1.37% (inactive)
15,O=C(NCCN1CCOCC1)c1ccc2c(c1)N(Cc1ccc(Cl)cc1)CCS2,-14% (inactive)
16,Cn1cccc1C(=O)Nc1nccs1,39.3% (active)
17,CCCCCC(O)(CCN1CCCCC1)c1ccccc1 (stereo unspecified),-8.74% (inactive)
18,O=C(NC1CCCC1)c1ccc(Br)s1,30.7% (inactive)
19,Cc1ccc(C(=O)COc2cccc(NC(=O)c3ccco3)c2)cc1,14.8% (inactive)
20,COc1cc(NC(=O)CCNC(=O)Cn2ccc3ccccc3c2=O)cc(OC)c1OC,11.7% (inactive)
21,O=C(CNC(=O)c1ccc(Br)o1)NCC1CCCO1 (stereo unspecified),-17.7% (inactive)
22,N#CC1=C(N)Oc2c(sc3ccccc23)C1c1ccco1 (stereo unspecified),139% (active)
23,CC(=O)C1=C(O)C(=O)N(c2ccc(Br)cc2)C1c1ccc([N+](=O)[O-])cc1 (stereo unspecified),-5.69% (inactive)
24,Cn1sc(NC(=O)c2ccccc2)nc1=O,33.6% (inactive)

row,Compound,inhibition
1,COc1ccc(S(=O)(=O)N2CCN(C(=O)N(C)C)C2C)cc1 (stereo unspecified),-15.4% (inactive)
2,Oc1ccc(N=Cc2c(O)ccc3ccccc23)cc1,18.7% (inactive)
3,Cc1cccc(-c2c(NC(=O)c3ccco3)oc3ccc(Cl)cc3c2=O)c1,20.5% (inactive)
4,CCN(CC)c1ccc2oc(=O)c(C)nc2c1,22% (active)
5,CCC1=Nc2cc(C(=O)NCCCN3CCOCC3)ccc2Sc2ccc(Br)cc21,-9.37% (inactive)
6,C=CCN(C(=O)Cn1ncc2c1-c1cc(C)ccc1OC2)c1ccccc1,-10.9% (inactive)
7,COC(=O)c1ccc(Sc2ccc(F)cc2)c(N)c1,64.7% (active)
8,CC1CN(C(=O)CCC(=O)NCc2cccnc2)c2ccccc2O1 (stereo unspecified),-5.3% (inactive)
9,CC(=O)Nc1ccccc1OC(C)C(=O)N1CCC(C)CC1 (stereo unspecified),-7.84% (inactive)
10,O=C(CN(c1cc(C(F)(F)F)ccc1Cl)S(=O)(=O)c1ccccc1)NCc1cccnc1,-32% (inactive)
11,CCOc1ccc(N=Cc2c(O)n(-c3cccc(C)n3)c(=O)c3ccccc23)cc1,-15.9% (inactive)
12,O=C(C1CCCO1)N1CCN(S(=O)(=O)c2ccc(Br)cc2)CC1 (stereo unspecified),-30% (inactive)
13,Cc1cc(C)cc(C(=O)NCCN2CCOCC2)c1,-7.36% (inactive)
14,Cc1cccc(-c2nc3ccc(C(=O)NCCN4CCN(C)CC4)cc3nc2-c2cccc(C)c2)c1,-22.4% (inactive)
15,Cn1c(CCNS(=O)(=O)c2ccc(F)cc2)nnc1SCc1cccnc1,16.6% (inactive)
16,O=C(O)/C=C\C(=O)Nc1ccc(OCc2ccccc2)cc1,43% (inactive)
17,Cc1ccc(S(=O)(=O)Nc2nc(C)cc(N/N=C/c3ccc(O)cc3)n2)cc1,9.39% (inactive)
18,O=C(N/N=C/c1c[nH]c2ccccc12)c1ccccc1O,46.2% (active)
19,O=C(O)Cc1sc(-c2ccccc2)nc1-c1cccs1,47.2% (inactive)
20,CCCCOc1ccc(-c2nnc(-c3ccco3)o2)cc1,85.9% (active)
21,CCN(CC)c1ccc(/C=N/Nc2nc(C)cc(=O)[nH]2)cc1,2.75% (inactive)
22,Cc1nc2nc(C)c(NS(=O)(=O)c3ccc(C(C)(C)C)cc3)c(=O)n2[nH]1,-4.52% (inactive)
23,COCC1CCN(C(=O)C2CCC(=O)N(CC3CCCCC3)C2)CC1 (stereo unspecified),19.8% (inactive)
24,O=[N+]([O-])c1cc(C(F)(F)F)ccc1NCCc1ccncc1,2.61% (inactive)

row,Compound,inhibition
1,O=C(CSc1ccccc1)Nc1ccc(NC(=O)c2ccco2)cc1,38.7% (inactive)
2,c1ccc(CSCCc2ccncc2)cc1,-5.65% (inactive)
3,CC1=NN(c2ccccc2)C(=O)C1C(=O)c1ccc([N+](=O)[O-])cc1 (stereo unspecified),27.4% (inactive)
4,CCOc1ccc(/C=C2\SC(=S)N(NC(=O)c3ccncc3)C2=O)cc1OC,-10.1% (inactive)
5,COc1cccc2sc(Nc3nc(C)c(C(C)=O)s3)nc12,29.8% (inactive)
6,Cc1cc(C(=O)CSc2nc(N)cc(=O)[nH]2)c(C)n1Cc1ccco1,-5.79% (inactive)
7,CC(=O)Nc1ccc(NC(=S)NC(=O)/C=C/c2ccccc2)cc1,5.78% (inactive)
8,Cc1ccc2[nH]c(=O)c(CN(C)S(=O)(=O)c3cccc4nonc34)cc2c1,-4.87% (inactive)
9,Cc1c(C(=O)N2CCCc3ccccc32)oc2ccccc12,33.8% (inactive)
10,COc1ccc(OC)c(C(=O)NC(CC(N)=O)c2ccc(N3CCC(N4CCCCC4)CC3)c([N+](=O)[O-])c2)c1 (stereo unspecified),-6.13% (inactive)
11,COc1cc(CC(=O)N2CCC(n3nccc3NC(=O)C3CC3)CC2)cc(OC)c1OC,-10.9% (inactive)
12,O=C1c2cccc3cccc(c23)C(=O)N1c1cccc(O)c1,-6.01% (inactive)
13,CSc1cccc(NC(=O)CSc2ccccc2)c1,3.54% (active)
14,Cc1ccc(-c2noc(CNC(=O)c3ccoc3C)n2)cc1,-9.24% (inactive)
15,COc1ccc(NC(=O)CSc2nc(SC)ns2)c(OC)c1,69.7% (active)
16,Cc1ccc(-c2csc(-c3c[nH]c4ccccc34)n2)cc1,111% (active)
17,CC(C)N1CCc2c(sc(NC(=O)Cc3ccccc3)c2C#N)C1,2.11% (inactive)
18,O=S(=O)(NCC1CN(S(=O)(=O)c2ccc3c(c2)OCCO3)C1)c1c(F)cccc1F,-12.4% (inactive)
19,CCc1nn(CCCC(=O)NC(C)c2ccccc2)c(=O)c2cc3occc3n12 (stereo unspecified),11.1% (inactive)
20,COc1ccc(Nc2nc(NCc3ccco3)nc(N/N=C/c3ccccc3Cl)n2)cc1,7.02% (inactive)
21,C/C=C(/C)C(=O)O[C@@H]1c2cc3c(c4c2[C@@]2(CO4)C(=O)C(OC)=C(OC)C=C2C[C@@H](C)[C@H]1C)OCO3,-12.4% (inactive)
22,Cc1cccc(NC(=O)c2sc(-c3ccccc3)nc2-c2ccc([N+](=O)[O-])cc2)c1,-1.42% (inactive)
23,S=C(Nc1ccc(Cl)cc1Cl)N1CCCC1,88.2% (active)
